The target in assay [1] is Homeodomain-interacting protein kinase 3 (Homo sapiens) (UniProt Q9H422). The note with it: at 10 µM.
For assay [2], the target named is T1, Serine/threonine-protein kinase haspin (Homo sapiens) (UniProt Q8TF76).
T1 sequence (whole entry): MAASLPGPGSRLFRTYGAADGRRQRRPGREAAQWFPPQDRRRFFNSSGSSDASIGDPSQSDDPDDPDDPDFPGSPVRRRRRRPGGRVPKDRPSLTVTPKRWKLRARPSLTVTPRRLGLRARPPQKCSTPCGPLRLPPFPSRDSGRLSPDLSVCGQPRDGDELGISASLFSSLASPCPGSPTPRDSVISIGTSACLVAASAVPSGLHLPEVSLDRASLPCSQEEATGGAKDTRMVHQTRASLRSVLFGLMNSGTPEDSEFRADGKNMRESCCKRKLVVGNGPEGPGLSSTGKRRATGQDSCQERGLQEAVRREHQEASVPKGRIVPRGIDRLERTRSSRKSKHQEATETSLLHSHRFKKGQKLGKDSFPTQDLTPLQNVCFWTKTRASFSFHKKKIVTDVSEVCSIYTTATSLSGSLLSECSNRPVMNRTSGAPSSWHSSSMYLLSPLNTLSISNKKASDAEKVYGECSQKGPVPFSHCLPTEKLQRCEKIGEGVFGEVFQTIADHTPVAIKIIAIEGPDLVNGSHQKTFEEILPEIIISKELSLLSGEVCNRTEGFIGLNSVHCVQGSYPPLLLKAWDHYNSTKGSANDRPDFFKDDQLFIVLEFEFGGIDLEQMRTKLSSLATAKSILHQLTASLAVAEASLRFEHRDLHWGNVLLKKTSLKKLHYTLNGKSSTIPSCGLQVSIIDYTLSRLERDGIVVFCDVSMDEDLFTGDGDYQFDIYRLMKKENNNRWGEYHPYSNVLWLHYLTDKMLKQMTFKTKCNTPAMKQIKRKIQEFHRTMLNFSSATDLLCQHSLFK
The following applies: at 1 µM.

For assay [3], the target named is T1, Serine/threonine-protein kinase haspin (Homo sapiens). The following applies: at 10 µM.
Assay [4] concerns the target Tyrosine-protein kinase HCK (Homo sapiens) (UniProt P08631). The note with it: at 1 µM.
Assay [5] shares this target. The following applies: at 10 µM.
Assay [6] has the same target. The following applies: at 1 µM. This is another data set of the same source.
Assay [7] shares this target. The following applies: at 10 µM. This is another data set of the same source.
The target of assay [8] is Insulin-like growth factor 1 receptor (Homo sapiens) (UniProt P08069). The note with it: at 1 µM.
The target is the same in assay [9]. The note with it: at 10 µM.
Assay [10] concerns the target T2, Protein kinase C zeta type (Homo sapiens) (UniProt Q05513).
T2 sequence (whole entry): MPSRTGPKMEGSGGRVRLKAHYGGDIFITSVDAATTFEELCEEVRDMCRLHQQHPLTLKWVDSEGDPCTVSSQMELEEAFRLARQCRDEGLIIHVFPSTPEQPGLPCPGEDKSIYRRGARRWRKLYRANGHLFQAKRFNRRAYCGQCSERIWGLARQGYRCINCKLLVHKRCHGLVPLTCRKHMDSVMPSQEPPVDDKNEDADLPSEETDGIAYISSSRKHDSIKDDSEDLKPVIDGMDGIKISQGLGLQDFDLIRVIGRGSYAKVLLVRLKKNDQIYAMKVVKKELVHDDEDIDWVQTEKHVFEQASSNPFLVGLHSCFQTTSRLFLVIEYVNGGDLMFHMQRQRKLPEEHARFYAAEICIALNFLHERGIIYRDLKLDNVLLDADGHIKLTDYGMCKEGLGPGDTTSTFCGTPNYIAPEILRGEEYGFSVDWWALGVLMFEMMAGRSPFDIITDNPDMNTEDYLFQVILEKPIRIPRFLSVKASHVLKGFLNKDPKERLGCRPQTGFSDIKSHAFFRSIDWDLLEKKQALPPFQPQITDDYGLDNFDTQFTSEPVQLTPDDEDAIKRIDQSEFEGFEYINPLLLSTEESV
The following applies: at 10 µM.

The target of assay [11] is Protein kinase C eta type (Homo sapiens) (UniProt P24723). The following applies: at 1 µM.
The target is the same in assay [12]. The note with it: at 10 µM.
Assay [13] deals with Protein kinase C theta type (Homo sapiens) (UniProt Q04759). The following applies: at 1 µM.
For assay [14] the target is unchanged. The following applies: at 10 µM.
Assay [15] addresses T3, Protein kinase C iota type (Homo sapiens) (UniProt P41743).
T3 sequence (whole entry): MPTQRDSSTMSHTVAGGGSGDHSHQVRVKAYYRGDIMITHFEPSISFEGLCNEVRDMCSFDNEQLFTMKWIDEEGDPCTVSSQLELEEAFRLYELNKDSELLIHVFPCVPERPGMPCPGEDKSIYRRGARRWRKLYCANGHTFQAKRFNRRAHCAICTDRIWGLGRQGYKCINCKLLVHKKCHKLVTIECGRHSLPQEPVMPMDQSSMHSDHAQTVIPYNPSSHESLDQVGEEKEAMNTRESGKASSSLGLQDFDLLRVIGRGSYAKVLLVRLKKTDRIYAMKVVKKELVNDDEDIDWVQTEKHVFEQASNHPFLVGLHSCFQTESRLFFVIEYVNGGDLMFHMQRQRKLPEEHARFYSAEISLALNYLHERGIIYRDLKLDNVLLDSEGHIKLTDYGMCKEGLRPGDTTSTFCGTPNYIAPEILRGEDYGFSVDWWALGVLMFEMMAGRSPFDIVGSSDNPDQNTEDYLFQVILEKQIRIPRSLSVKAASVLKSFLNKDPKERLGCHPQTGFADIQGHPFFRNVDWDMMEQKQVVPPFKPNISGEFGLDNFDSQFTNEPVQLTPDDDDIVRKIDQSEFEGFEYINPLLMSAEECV
The note with it: at 1 µM.

In assay [16] the target is T3, Protein kinase C iota type (Homo sapiens). The note with it: at 10 µM.
The target in assay [17] is T4, Serine/threonine-protein kinase D1 (Homo sapiens) (UniProt Q15139).
T4 sequence (whole entry): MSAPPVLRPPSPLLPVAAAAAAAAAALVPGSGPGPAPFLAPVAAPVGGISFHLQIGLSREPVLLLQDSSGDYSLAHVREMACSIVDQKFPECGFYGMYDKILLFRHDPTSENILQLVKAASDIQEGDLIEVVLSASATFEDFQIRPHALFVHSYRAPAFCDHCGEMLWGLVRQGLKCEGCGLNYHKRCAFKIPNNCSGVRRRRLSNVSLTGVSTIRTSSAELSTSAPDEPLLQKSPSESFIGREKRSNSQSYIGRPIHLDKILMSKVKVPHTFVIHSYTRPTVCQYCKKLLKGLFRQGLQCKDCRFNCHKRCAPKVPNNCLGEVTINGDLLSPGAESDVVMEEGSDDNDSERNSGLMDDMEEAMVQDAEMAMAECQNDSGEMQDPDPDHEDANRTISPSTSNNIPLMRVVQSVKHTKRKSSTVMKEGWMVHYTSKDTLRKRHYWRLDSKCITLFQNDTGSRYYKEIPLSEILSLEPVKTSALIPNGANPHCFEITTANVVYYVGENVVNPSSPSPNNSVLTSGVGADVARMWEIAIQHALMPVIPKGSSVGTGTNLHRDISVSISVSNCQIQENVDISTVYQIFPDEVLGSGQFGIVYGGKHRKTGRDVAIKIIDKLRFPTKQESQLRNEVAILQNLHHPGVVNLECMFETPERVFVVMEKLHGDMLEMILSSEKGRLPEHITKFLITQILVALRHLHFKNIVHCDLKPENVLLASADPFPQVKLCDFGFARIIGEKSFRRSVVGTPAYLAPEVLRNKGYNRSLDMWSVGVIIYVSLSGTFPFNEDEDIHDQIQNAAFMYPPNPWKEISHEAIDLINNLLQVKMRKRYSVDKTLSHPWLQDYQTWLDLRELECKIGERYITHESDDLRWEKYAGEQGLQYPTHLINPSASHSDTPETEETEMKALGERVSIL
The following applies: at 1 µM.

Assay [18] deals with T4, Serine/threonine-protein kinase D1 (Homo sapiens). The following applies: at 10 µM.
The target of assay [19] is T5, Serine/threonine-protein kinase D2 (Homo sapiens) (UniProt Q9BZL6).
T5 sequence (whole entry): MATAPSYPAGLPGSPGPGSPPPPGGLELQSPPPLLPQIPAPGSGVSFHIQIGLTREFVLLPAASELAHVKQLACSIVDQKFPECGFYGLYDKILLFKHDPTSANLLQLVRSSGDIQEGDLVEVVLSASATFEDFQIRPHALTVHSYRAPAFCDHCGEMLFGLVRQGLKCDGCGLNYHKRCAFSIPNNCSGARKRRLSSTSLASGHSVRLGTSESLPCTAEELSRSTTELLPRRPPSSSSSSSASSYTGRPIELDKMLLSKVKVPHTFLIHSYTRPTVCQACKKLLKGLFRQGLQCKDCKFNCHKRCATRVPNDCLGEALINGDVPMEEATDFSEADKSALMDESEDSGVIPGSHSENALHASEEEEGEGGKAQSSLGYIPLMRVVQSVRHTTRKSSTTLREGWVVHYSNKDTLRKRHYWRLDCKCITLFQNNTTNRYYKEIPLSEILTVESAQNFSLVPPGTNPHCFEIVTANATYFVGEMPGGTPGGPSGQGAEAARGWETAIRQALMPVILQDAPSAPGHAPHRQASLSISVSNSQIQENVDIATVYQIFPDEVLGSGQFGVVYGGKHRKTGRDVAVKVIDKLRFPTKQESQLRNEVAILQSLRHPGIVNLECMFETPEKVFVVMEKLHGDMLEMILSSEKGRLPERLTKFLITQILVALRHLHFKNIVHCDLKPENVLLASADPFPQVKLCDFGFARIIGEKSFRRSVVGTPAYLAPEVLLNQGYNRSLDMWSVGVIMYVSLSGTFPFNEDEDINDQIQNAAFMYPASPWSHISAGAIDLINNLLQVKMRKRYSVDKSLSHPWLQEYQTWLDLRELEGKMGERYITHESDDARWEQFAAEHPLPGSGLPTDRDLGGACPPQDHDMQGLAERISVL
The note with it: at 1 µM.

Assay [20] addresses T5, Serine/threonine-protein kinase D2 (Homo sapiens). The following applies: at 10 µM.

Sequence of Insulin-like growth factor 1 receptor (Homo sapiens) (P08069 31-736 limits assumed): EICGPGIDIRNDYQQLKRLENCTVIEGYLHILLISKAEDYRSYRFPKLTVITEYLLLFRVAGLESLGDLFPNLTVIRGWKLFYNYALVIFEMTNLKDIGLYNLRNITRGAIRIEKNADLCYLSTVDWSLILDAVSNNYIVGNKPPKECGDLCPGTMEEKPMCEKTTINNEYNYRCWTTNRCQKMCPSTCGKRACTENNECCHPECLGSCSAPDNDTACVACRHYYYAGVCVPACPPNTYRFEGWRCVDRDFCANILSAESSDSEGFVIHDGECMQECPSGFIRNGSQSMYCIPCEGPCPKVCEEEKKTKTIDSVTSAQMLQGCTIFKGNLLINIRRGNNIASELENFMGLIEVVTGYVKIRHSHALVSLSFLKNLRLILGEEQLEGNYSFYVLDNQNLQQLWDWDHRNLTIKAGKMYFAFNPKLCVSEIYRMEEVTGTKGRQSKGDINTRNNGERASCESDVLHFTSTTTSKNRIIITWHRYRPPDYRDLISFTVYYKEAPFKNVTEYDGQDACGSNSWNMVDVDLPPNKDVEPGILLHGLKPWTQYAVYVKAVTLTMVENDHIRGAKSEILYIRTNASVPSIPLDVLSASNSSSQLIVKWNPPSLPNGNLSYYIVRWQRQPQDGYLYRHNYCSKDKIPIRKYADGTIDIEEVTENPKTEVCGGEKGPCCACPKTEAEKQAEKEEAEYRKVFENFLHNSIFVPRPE
Sequence of Insulin-like growth factor 1 receptor (Homo sapiens) (P08069 741-1367 limits assumed): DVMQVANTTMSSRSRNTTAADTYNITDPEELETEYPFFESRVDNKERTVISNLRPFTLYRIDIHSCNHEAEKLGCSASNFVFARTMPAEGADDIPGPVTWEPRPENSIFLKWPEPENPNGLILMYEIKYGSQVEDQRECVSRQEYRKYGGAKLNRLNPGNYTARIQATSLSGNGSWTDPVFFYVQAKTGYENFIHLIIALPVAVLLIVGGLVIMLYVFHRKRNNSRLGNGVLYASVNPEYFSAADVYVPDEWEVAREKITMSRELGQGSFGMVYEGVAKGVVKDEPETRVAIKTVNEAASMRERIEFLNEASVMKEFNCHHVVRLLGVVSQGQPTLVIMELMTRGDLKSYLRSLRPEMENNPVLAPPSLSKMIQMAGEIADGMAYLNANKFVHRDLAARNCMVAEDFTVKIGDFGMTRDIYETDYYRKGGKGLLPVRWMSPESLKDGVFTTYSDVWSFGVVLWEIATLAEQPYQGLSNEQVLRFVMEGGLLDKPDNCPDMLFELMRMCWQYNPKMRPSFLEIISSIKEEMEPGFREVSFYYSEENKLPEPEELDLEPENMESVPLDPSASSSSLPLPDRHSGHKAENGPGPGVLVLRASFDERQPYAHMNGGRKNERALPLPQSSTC
Sequence of Protein kinase C theta type (Homo sapiens) (Q04759 whole entry, looked up): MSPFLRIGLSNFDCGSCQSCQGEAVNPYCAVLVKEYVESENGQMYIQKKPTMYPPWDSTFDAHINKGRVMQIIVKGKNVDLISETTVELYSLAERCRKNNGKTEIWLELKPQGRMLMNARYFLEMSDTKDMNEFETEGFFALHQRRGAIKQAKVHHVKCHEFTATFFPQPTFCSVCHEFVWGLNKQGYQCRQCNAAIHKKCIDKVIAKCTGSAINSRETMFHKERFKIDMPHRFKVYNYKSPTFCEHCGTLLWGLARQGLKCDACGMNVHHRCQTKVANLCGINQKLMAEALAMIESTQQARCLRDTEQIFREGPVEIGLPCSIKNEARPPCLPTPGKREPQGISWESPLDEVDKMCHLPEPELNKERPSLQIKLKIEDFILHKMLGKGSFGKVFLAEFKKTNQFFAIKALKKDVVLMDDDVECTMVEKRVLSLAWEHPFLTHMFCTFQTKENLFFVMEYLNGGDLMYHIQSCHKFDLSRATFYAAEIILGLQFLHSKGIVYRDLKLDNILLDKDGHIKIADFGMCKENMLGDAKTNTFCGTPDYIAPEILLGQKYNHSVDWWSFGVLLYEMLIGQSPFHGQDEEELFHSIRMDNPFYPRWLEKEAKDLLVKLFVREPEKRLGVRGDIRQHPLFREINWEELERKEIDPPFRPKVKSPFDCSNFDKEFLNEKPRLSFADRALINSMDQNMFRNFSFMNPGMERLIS
Sequence of Protein kinase C eta type (Homo sapiens) (P24723 whole entry): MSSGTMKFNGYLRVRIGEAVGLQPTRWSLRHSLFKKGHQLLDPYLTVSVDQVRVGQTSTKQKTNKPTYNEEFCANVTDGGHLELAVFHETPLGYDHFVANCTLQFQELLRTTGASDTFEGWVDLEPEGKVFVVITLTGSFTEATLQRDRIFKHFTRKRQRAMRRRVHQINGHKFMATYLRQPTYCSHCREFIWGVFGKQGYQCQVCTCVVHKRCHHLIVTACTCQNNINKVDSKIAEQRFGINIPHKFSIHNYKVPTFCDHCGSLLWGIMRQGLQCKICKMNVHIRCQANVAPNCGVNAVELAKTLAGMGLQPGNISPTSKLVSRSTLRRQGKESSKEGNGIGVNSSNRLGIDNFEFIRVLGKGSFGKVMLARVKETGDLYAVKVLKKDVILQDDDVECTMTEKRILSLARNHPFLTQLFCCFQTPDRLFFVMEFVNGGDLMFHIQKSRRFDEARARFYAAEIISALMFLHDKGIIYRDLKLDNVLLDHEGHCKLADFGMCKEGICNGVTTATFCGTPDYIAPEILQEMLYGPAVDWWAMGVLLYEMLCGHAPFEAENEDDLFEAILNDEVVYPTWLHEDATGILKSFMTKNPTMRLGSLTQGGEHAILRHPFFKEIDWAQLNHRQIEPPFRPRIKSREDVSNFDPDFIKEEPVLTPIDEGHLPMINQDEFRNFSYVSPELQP
Sequence of Tyrosine-protein kinase HCK (Homo sapiens) (P08631 2-526 limits assumed): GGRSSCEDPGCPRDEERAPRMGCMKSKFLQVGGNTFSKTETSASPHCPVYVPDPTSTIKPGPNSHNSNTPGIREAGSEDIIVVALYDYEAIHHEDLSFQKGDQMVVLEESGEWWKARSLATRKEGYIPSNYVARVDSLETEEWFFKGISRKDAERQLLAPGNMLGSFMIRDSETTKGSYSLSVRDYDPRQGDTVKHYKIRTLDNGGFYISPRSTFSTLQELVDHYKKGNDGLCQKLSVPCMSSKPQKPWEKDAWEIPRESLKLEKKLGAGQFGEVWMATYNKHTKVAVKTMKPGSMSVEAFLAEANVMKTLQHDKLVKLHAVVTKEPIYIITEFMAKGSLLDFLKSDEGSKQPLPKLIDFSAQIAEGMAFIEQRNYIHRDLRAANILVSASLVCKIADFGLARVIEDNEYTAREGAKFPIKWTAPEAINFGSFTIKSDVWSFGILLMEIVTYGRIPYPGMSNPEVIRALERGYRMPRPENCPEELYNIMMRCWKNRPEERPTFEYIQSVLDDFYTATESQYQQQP
Sequence of Homeodomain-interacting protein kinase 3 (Homo sapiens) (Q9H422 whole entry, looked up): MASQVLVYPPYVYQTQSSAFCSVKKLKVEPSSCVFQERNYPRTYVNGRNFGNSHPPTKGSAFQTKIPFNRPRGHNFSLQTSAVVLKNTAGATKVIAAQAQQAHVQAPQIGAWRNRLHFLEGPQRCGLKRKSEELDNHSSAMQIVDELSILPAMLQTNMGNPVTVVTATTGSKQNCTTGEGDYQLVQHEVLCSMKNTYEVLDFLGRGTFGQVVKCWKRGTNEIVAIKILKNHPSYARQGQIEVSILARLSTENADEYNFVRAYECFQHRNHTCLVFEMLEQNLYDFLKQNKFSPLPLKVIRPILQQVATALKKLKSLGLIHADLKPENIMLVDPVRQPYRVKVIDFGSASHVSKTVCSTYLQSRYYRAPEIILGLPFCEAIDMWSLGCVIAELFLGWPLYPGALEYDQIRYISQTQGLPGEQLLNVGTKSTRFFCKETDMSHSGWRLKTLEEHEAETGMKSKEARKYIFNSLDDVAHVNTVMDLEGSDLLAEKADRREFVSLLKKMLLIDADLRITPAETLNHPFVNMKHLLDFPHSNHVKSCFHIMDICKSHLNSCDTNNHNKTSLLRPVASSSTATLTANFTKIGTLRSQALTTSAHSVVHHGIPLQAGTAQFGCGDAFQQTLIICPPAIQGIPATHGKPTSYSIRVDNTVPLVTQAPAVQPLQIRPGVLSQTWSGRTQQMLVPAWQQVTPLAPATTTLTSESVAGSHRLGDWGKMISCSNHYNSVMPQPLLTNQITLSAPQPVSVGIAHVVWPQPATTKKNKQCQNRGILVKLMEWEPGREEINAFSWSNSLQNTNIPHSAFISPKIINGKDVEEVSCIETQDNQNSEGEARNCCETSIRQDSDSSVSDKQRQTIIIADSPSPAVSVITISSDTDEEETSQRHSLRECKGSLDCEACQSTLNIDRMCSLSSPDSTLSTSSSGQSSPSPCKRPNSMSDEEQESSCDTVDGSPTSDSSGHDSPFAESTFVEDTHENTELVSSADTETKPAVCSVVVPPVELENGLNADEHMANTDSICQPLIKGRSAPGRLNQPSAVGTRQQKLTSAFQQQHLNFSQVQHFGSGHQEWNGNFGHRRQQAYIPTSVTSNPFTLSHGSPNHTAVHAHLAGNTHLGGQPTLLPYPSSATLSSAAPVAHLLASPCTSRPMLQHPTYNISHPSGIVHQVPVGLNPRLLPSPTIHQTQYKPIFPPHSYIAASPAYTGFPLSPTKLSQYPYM

The residual activity is the signal under treatment as a percentage of the control signal. As to `c1ccc(-c2n[nH]cc2-c2ccnc3ccccc23)nc1`, the residual activity in assay [1] stood at 98%; in [2] it was 71%; in assay [3], 49%; in [4], 86%; in [5], 72%; in assay [6] it was 100%. Further, the residual activity in assay [7] stood at 69%; in [8], 131%; in assay [9], 133%; in assay [10], 123%; in assay [11], 92%; in assay [12] it was 77%. Further, the residual activity in [13] was 97%; in assay [14] it was 86%; in assay [15], 81% (inactive); in assay [16], 91%; in assay [17] it was 65%; in assay [18] it was 22%. Also, the residual activity in assay [19] came out at 101%; in assay [20], 66%.
Turning to `CO[C@H]1C[C@@H]2CC[C@@H](C)[C@@](O)(O2)C(=O)C(=O)N2CCCC[C@H]2C(=O)O[C@H]([C@H](C)C[C@@H]2CC[C@@H](O)[C@H](OC)C2)CC(=O)[C@H](C)/C=C(\C)[C@@H](O)[C@@H](OC)C(=O)[C@H](C)C[C@H](C)/C=C/C=C/C=C/1C`, the residual activity in assay [1] came to 110%; in [2] it was 86%; in [3], 106%; in [4] it was 73%; in [5], 81%; in [6], 99%. The residual activity in assay [7] was 87%; in assay [8], 123%; in assay [9], 112%; in assay [10], 112%; in assay [11], 93%; in assay [12], 76%. The residual activity was 94% in [13]; 113% in assay [14]; 89% (inactive) in assay [15]; 77% in assay [16]; 93% in [17]; 97% in assay [18]. Further, the residual activity in assay [19] stood at 102%; in assay [20], 107%.
For `COc1cc2ncnc(Nc3ccc(O)c(Br)c3)c2cc1OC`, the residual activity in [1] is 92%; in assay [2] it was 65%; in [3], 24%; in assay [4] it was 32%; in assay [5], 4%; in assay [6] it was 29%. Besides, the residual activity in assay [7] was 7%; in assay [8], 71%; in assay [9], 73%; in assay [10], 95%; in assay [11], 94%; in assay [12] it was 69%. The residual activity is 83% in [13]; 81% in assay [14]; 88% (inactive) in assay [15]; 106% in assay [16]; 47% in assay [17]; 16% in [18]. Further, the values for the residual activity in [19] and in assay [20] were 93% and 79%, respectively.

Source of the values: ChEMBL document CHEMBL2218924, “A broad activity screen in support of a chemogenomic map for kinase signalling research and drug discovery” (Biochem J, 2013).
